{"source": "PubChem BioAssay (Tox21)", "note": "Inconclusive results are not listed. Unmarked numbers belong to inactive results. Activity calls are given as the source filed them. Calls follow the shape of the dose curve; as a rule, active = well fitted cell-killing curve with a large enough effect in the repeat runs; inconclusive = weak or mixed curves, or effect the other way; inactive = flat fitted curve, though single readings scatter. % is scaled to controls: 0 for no effect and ±100 for the full control effect; potency is read from the fitted curve at half-maximal effect."}
{"test": "qHTS assay to identify small molecule that activate the aryl hydrocarbon receptor (AhR) signaling pathway - cell viability counter screen (AID 743086); also: nearly all actives have a fitted effect of over 45% in size;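 as to viability change, negative = cytotoxic: HepG2 liver cells carrying the AhR DRE luciferase reporter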", "settings": "HepG2-AhR-luc viability, CellTiter-Fluor, 24 h; series mostly up to 70.3 µM; viability change, negative = cytotoxic: at the top concentration", "source_text": "U.S. Tox21 Program National Center for Advancing Translational Sciences [NCATS] NIH Chemical Genomics Center [NCGC] U.S. Environmental Protection Agency [EPA] National Institutes of Environmental Health Sciences [NIEHS] National Toxicology Program [NTP] U.S. Food and Drug Administration [FDA] Tox21 Assay overview: The Aryl hydrocarbon Receptor (AhR), a member of the family of basic helix-loop-helix transcription factors, is crucial to adaptive responses to environmental changes. AhR mediates cellular responses to environmental pollutants such as aromatic hydrocarbons through induction of phase I and II enzymes but also interacts with other nuclear receptor signaling pathways A cell based HepG2-AhR-luc assay (HG2L7.5c1 cell line, developed by Dr. Michael S. Denison, University of California at Davis) was used to assess the activation of AhR. HepG2 (human hepatocellular carcinoma) cells were stably transfected with an Ah receptor-responsive firefly luciferase reporter gene plasmid containing 20 dioxin responsive elements and luciferase reporter gene. Increased luciferase activity can be used to identify the compounds that induce AhR activation. The cytotoxicity of the compounds screened against the HepG2-AhR-luc cell line was tested in parallel by measuring the cell viability using CellTiter-Fluor assay in the same wells.\nTox21 Assay Protocol Summary: 4000 cells in 5 uL/well were dispensed into white wall/solid bottom 1536-well plates using a Multidrop Combi (Thermo Fisher Scientific Inc., Waltham, MA) dispenser. After the assay plates were incubated at 37C for 5 h, 23 nL of compound or DMSO vehicle was transferred to the assay plates by a pintool station (Kalypsys, San Diego, CA). The plates were incubated at 37C for 24 hr. For cell viability measurement, 1 ul/well of CellTiter-Fluor reagent (Promega, Madison, WI) was added into the assay plates using a Flying Reagent Dispenser (FRD) (Aurora Discovery, CA),and then the assay plates were incubated at 37C for 30 min. The fluorescence intensity in the plates was measured using a ViewLux plate reader (PerkinElmer, Shelton, CT), followed by the addition of 4 uL of ONE-Glo Luciferase Assay reagent (Promega) using an FRD (Aurora Discovery). After the assay plates were incubated at room temperature for 30 min, luminescence intensity was measured using a ViewLux plate reader (Perkin Elmer)."}
{"smiles": "Nc1ccc(N=Nc2ccccc2)c(N)c1", "Potency": "26.7 µM (active)"}
{"smiles": "CC(CO)CO", "viability change, negative = cytotoxic": "3.14% [at 95 µM]"}
{"smiles": "CCC(=O)C1CC(C(C)C)CC=C1C", "note": "(stereo not given)", "viability change, negative = cytotoxic": "-0.887%"}
{"smiles": "CCOC(=O)C1=C(C)NC(C)=C(C(=O)OC)C1c1cccc(Cl)c1Cl", "note": "(stereo not given)", "viability change, negative = cytotoxic": "-11.1%"}
{"smiles": "Nc1cccc2c1CN(C1CCC(=O)NC1=O)C2=O", "note": "(stereo not given)", "viability change, negative = cytotoxic": "13.3%"}
{"smiles": "O=c1[nH]ncc2ccccc12", "viability change, negative = cytotoxic": "11%"}
{"smiles": "C=C(C)CCCC(C)CCO", "note": "(stereo not given)", "viability change, negative = cytotoxic": "7.75%"}
{"smiles": "CCC(C)COC(C)=O", "note": "(stereo not given)", "viability change, negative = cytotoxic": "-2.45%"}
{"smiles": "CC[C@]1(O)C[C@H]2CN(CCc3c([nH]c4ccccc34)[C@@](C(=O)OC)(c3cc4c(cc3OC)N(C=O)[C@H]3[C@@](O)(C(=O)OC)[C@H](OC(C)=O)[C@]5(CC)C=CCN6CC[C@]43[C@@H]65)C2)C1", "viability change, negative = cytotoxic": "-19.6%"}
{"smiles": "Cc1ccccc1N=C(N)Nc1ccccc1C", "viability change, negative = cytotoxic": "-19.3%"}
{"smiles": "CO[C@]1(NC(=O)CSC(F)F)C(=O)N2C(C(=O)O)=C(CSc3nnnn3CCO)CO[C@H]21", "viability change, negative = cytotoxic": "11.4%"}
{"smiles": "CC(=O)c1ccc([N+](=O)[O-])cc1", "viability change, negative = cytotoxic": "-5.72%"}
{"smiles": "CC1(CN2CCC(n3c(=O)[nH]c4ccccc43)CC2)OCc2ccccc2-n2cccc21", "note": "(stereo not given)", "viability change, negative = cytotoxic": "-27.8%"}
{"smiles": "CCC1CO1", "note": "(stereo not given)", "viability change, negative = cytotoxic": "-0.426%"}
{"smiles": "c1ccc2c(c1)CCc1ccccc1N2", "viability change, negative = cytotoxic": "-4.74% [at 95 µM]"}
{"smiles": "O=C(Cn1ccnc1[N+](=O)[O-])NCCO", "viability change, negative = cytotoxic": "6.9%"}
{"smiles": "NCCNCCO", "viability change, negative = cytotoxic": "9.48% [at 95 µM]"}
{"smiles": "CC(CN(C)C)C(C)(O)Cc1ccc(Cl)cc1", "note": "(stereo not given)", "viability change, negative = cytotoxic": "4.21%"}
{"smiles": "CC(C)(C)C(=O)C(=O)O", "viability change, negative = cytotoxic": "1.52%"}
{"smiles": "C[C@]1(Cn2ccnn2)[C@H](C(=O)O)N2C(=O)C[C@H]2S1(=O)=O", "viability change, negative = cytotoxic": "5.5%"}
{"smiles": "Cc1c(C)c2c(c(C)c1OC(=O)CCC(=O)OCCO)CC[C@@](C)(CCC[C@H](C)CCC[C@H](C)CCCC(C)C)O2", "viability change, negative = cytotoxic": "-20.6%"}
{"smiles": "CC(O)c1ccccc1", "note": "(stereo not given)", "viability change, negative = cytotoxic": "6.95% [at 95 µM]"}
{"smiles": "Cc1cc2c(OCC(CNC(C)(C)C)OC(=O)c3ccccc3)cccc2[nH]1", "note": "(stereo not given)", "viability change, negative = cytotoxic": "4.96%"}
{"smiles": "CC(C)Nc1cccnc1N1CCN(C(=O)c2cc3cc(NS(C)(=O)=O)ccc3[nH]2)CC1", "viability change, negative = cytotoxic": "-28.5%"}
{"smiles": "CCCCCCCCC(CCCCCC)C(=O)O", "note": "(stereo not given)", "viability change, negative = cytotoxic": "12.8%"}
{"smiles": "CN1C(C(=O)Nc2ccccn2)=C(O)c2sccc2S1(=O)=O", "viability change, negative = cytotoxic": "-12.4% [at 32.5 µM]"}
{"smiles": "COc1ccccc1Oc1c(NS(=O)(=O)c2ccc(C(C)(C)C)cc2)nc(-c2ncccn2)nc1OCCO", "viability change, negative = cytotoxic": "-9.26%"}
{"smiles": "CCOC(=O)c1ccc(OCCN2C[C@H](O)[C@@H](O)[C@H](O)[C@H]2CO)cc1", "viability change, negative = cytotoxic": "-2.63%"}
{"smiles": "CCCCCCCCCCCCCCN(CCO)CCO", "viability change, negative = cytotoxic": "-15.5%"}
{"smiles": "C1C[C@@H]2[C@H]3CC[C@H](C3)[C@@H]2C1", "viability change, negative = cytotoxic": "0.23%"}
{"smiles": "O=C(O)CCc1nc(-c2ccccc2)c(-c2ccccc2)o1", "viability change, negative = cytotoxic": "21.8%"}
{"smiles": "CCc1ccccc1", "viability change, negative = cytotoxic": "-1.21% [at 95 µM]"}
{"smiles": "CC1(C)O[C@@H]2C[C@H]3[C@@H]4C[C@H](F)C5=CC(=O)C=C[C@]5(C)[C@H]4[C@@H](O)C[C@]3(C)[C@]2(C(=O)CO)O1", "viability change, negative = cytotoxic": "-3.84% [at 32.5 µM]"}
{"smiles": "CCC1(CO)COCOC1", "viability change, negative = cytotoxic": "2.86%"}
{"smiles": "CCN(CC)CCNC(=O)COc1ccc(OC)cc1", "viability change, negative = cytotoxic": "19.1%"}
{"smiles": "CCOC(=O)OC(C)OC(=O)[C@@H]1N2C(=O)[C@@H](NC(=O)[C@H](N)c3ccccc3)[C@H]2SC1(C)C", "note": "(stereo not given in full)", "viability change, negative = cytotoxic": "13.8% [at 32.5 µM]"}
{"smiles": "CN(C)CCC=C1c2ccccc2C=Cc2ccccc21", "viability change, negative = cytotoxic": "-22.1%"}
{"smiles": "C=C1c2cccc(O)c2C(O)=C2C(=O)[C@]3(O)C(O)=C(C(N)=O)C(=O)[C@@H](N(C)C)[C@@H]3[C@@H](O)[C@H]12", "viability change, negative = cytotoxic": "5.46% [at 32.5 µM]"}
{"smiles": "Cc1cc(C)c(N)cc1C", "viability change, negative = cytotoxic": "-0.265%"}
{"smiles": "O=c1cc(-c2ccccc2)oc2ccc3ccccc3c12", "viability change, negative = cytotoxic": "-12.1%"}
